Laboratory results: PubChem BioAssay (NCATS)
Records with an inconclusive call do not appear. Activity calls are given as the source filed them. Calls come from the whole dose curve; as a rule, active = well fitted inhibition curve with a large enough effect; inconclusive = small, poorly fitted or top-dose-only effect; inactive = flat fitted curve, though single readings scatter.

Experiments:
Experiment in all cases: qHTS profiling for inhibitors of Plasmodium falciparum proliferation (AID 504749); note: nearly all actives have a fitted effect of over 60% in size
Settings in all cases: P. falciparum in erythrocytes, SYBR Green DNA, 72 h; series mostly up to 28.7 µM
CP260 = test system: CP260
In short: (§1)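 Fluorescence of SYBR Green-bound parasite DNA, read at 485/535 nm, served as the growth measure. Infected erythrocytes were cultured with compound 72 h; artemisinin (0.29 uM) and DMSO wells defined the normalization range.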

CP262 = test system: CP262
In short: as §1

CP265 = test system: CP265
In short: as §1

CP268 = test system: CP268
In short: as §1

CP269 = test system: CP269
In short: as §1

CP297 = test system: CP297
In short: as §1

CP305 = test system: CP305
In short: as §1

CP315 = test system: CP315
In short: as §1

CP325 = test system: CP325
In short: as §1

CP329 = test system: CP329
In short: as §1

DFO2036 = test system: DFO2036
In short: as §1

DIV14 = test system: DIV14
In short: as §1

DIV17 = test system: DIV17
In short: as §1

DIV30 = test system: DIV30
In short: as §1

Dd2 = test system: Dd2
In short: as §1

ECU = test system: ECU
In short: as §1

FAB9 = test system: FAB9
In short: as §1

HB3 = test system: HB3
In short: as §1

JCK = test system: JCK
In short: as §1

P93_24 = test system: P93_24
In short: as §1

P94_40 = test system: P94_40
In short: as §1

PAD = test system: PAD
In short: as §1

PC15 = test system: PC15
In short: as §1

PC26 = test system: PC26
In short: as §1

PC49 = test system: PC49
In short: as §1

SC27B = test system: SC27B
In short: as §1

TAB113 = test system: TAB113
In short: as §1

Measured: Potency

C=C1C(=O)O[C@@H]2[C@@H]1CC/C(C)=C\CC[C@@]1(C)O[C@H]21
inactive: all assays above
